The values below come from PubChem BioAssay (EPA / NIEHS).

Records with an inconclusive call do not appear. Active and inactive are the calls of the source. Rule for the calls: active = hit-call score of the fitted dose curve at least 0.9, where 1 is the maximum; inconclusive = response in the unintended direction; inactive = score below 0.9.

Sequence of Broad substrate specificity ATP-binding cassette transporter ABCG2 (Homo sapiens) (Q9UNQ0 whole entry, looked up): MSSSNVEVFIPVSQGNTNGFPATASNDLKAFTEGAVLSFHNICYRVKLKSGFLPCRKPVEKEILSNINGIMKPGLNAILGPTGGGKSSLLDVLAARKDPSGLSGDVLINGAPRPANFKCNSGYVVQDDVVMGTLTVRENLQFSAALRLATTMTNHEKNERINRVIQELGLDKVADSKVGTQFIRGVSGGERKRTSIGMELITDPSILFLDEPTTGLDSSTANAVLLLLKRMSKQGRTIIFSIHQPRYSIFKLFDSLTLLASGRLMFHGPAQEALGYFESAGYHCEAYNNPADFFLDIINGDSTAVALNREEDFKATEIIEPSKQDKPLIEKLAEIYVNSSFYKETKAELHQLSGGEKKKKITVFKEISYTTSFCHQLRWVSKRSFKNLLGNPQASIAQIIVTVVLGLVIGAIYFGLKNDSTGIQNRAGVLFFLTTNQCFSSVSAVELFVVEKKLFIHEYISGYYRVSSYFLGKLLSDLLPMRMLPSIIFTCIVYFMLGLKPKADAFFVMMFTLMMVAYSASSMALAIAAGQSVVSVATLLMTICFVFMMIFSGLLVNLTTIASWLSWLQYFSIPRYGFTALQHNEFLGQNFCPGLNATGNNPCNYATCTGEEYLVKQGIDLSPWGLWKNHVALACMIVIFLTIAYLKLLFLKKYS

Read-out in the experiment: Broad substrate specificity ATP-binding cassette transporter ABCG2 (Homo sapiens) (UniProt Q9UNQ0)
The experiment can be described thus: CLD_ABCG2_24hr: CellzDirect (CLD) Gene Expression Assay for ABC Transporter (ABCG2) at 24 hours (AID 2283685). Here is the method:
CLD_24hr is a cell-based, multiplexed-readout assay that uses hepatocyte, a human liver primary cell, with measurements taken at 24 hours after chemical dosing in a 96-well plate.CLD_ABCG2_24hr is one of 16 assay component(s) measured or calculated from the CLD_24hr assay. It is designed to make measurements of mRNA induction, a form of inducible reporter, as detected with chemiluminescence signals by Quantitative Nuclease Protection Assay (qNPA) technology.Data from the assay component CLD_ABCG2_24hr was analyzed at the endpoint, CLD_ABCG2_24hr, in the positive analysis fitting direction relative to DMSO as the negative control and baseline of activity. Using a type of inducible reporter, gain-of-signal activity can be used to understand changes in the reporter gene as they relate to the gene ABCG2. Furthermore, this assay endpoint can be referred to as a primary readout. To generalize the intended target to other relatable targets, this assay endpoint is annotated to the transporter intended target family, where subfamily is ABC transporter.
Human hepatocyte cultures were treated daily for two consecutive days with fresh dosing solutions containing appropriate concentrations of the 320 ToxCast chemicals (chemical identities were blinded to CellzDirect and other ToxCast collaborators), vehicle control (0.2% DMSO), and positive control inducers as summarized in Table 1. Due to the large number of treatment groups and chemicals examined, the ToxCast chemicals were divided into two groups (spanning two independent cultures of hepatocytes from separate donor preparations (Hu778: ToxCast plates 1 and 2; Hu776: ToxCast plates 3 and 4). Each preparation of human hepatocyte cultures was treated with respective vehicle control, medium only control, set of six positive controls/reference chemicals for the five hepatic receptor pathways, and a subset of eight of the ToxCast chemicals (indoxacarb, pyrithiobac-sodium, norflurazon, cyhalofop-butyl, methomyl, thiram, acetochlor, and propiconazole). These replicate data, coupled with internal replicates designed within the blinded ToxCast chemical library, provided additional data to evaluate interindividual differences between hepatocyte preparations and their potential impact on chemical profiles.Cell morphology and integrity were evaluated using phase-contrast microscopy as an indicator of hepatocyte cell health (Tyson & Green, 1987). Cultures for each treatment group (i.e., media, vehicle [0.2% DMSO], positive control inducers [multiple concentrations], and the ToxCast chemicals [multiple concentrations]) were observed and cell morphology was assessed relative to vehicle control cultures at each harvest time point (0, 6, 24, or 48 h). […] Images were evaluated at the conclusion of the study to assess changes in cell integrity and account for the effects of chemical exposure on uncharacteristic changes in concentration-dependent gene expression profiles. The results from these determinations of apparent cytotoxicity were annotated (yes/no) alongside the corresponding qNPA data for reference.At the conclusion of each treatment period, hepatocyte cultures (96-well) were washed with 1 volume of HBSS, lysed by addition of 25 ul ArrayPlate lysis buffer (HTG, Tucson, AZ), and 70 ul/well of Denaturation Oil, denatured by incubation at 95C for 10 min, and frozen at approximately -70C until analysis by nuclease protection assay (qNPA) (Roberts et al., 2007). For qNPA analysis, cell lysates were thawed at 50C for approximately 30 min, qNPA probes were added, and samples were incubated at 95C for 10 min to begin the detection process by denaturing the target RNA, dissociating the duplexes and secondary structure hybridization. At the conclusion of the hybridization period, S1 nuclease reagent was added to each sample to digest all nonprotected nucleotides at 50C for 60-90 min. […]
As to `CC1(C)C(C=C(Cl)Cl)C1C(=O)OC(C#N)c1cccc(Oc2ccccc2)c1` (stereo not given), the result was inactive.

For the compound `Cc1nc(N(C)C)nc(OC(=O)N(C)C)c1C`, the result was inactive.

With `COP(=O)(OC)O/C(C)=C/C(=O)N(C)C`, the compound was called inactive.

Regarding `Cc1cnc(C2=NC(C)(C(C)C)C(=O)N2)c(C(=O)O)c1` (stereo not given), the result was inactive.

In the case of `N#Cc1c(Cl)cccc1Cl`, the call was inactive.

`Nc1c(Cl)c(F)nc(OCC(=O)O)c1Cl`: the call was inactive.

For `CCCCC(O)(Cn1cncn1)c1ccc(Cl)cc1Cl` (stereo not given), the result was inactive.

With `COC(=O)NC(=S)Nc1ccccc1NC(=S)NC(=O)OC`, the call was inactive.

As to `O=C1C2CC=CCC2C(=O)N1SC(Cl)(Cl)Cl` (stereo not given), the outcome was inactive.

`CC1(C)C(C(=O)OC(C#N)c2cccc(Oc3ccccc3)c2)C1(C)C` (stereo not given): the outcome was inactive.

For the compound `CSC(=O)c1c(C(F)F)nc(C(F)(F)F)c(C(=O)SC)c1CC(C)C`, the compound was classed as inactive.

With `N#CN=C1SCCN1Cc1ccc(Cl)nc1`, the compound was called inactive.

In the case of `Cc1ccc(N=CN(C)C=Nc2ccc(C)cc2C)c(C)c1`, the compound was classed as inactive.

With `COCc1cnc(C2=NC(C)(C(C)C)C(=O)N2)c(C(=O)O)c1` (stereo not given), the compound was called inactive.

As to `CCOc1nc(C(Cl)(Cl)Cl)ns1`, the call was inactive.

In the case of `OC(c1ccc(Cl)cc1)(c1ccc(Cl)cc1)C(Cl)(Cl)Cl`, the outcome was inactive.

For the compound `Cc1c(COC(=O)[C@@H]2[C@H](/C=C(\Cl)C(F)(F)F)C2(C)C)cccc1-c1ccccc1`, the outcome was inactive.

Consider `COCC(=O)N(c1c(C)cccc1C)C(C)C(=O)OC` (stereo not given), for which the outcome was inactive.

With `CC(C)N1C(=O)c2ccccc2NS1(=O)=O`, the compound was classed as inactive.

Take `CC(C)N1C(=O)N(c2ccccc2)CSC1=NC(C)(C)C`: the compound was classed as inactive.

With `O=C(O)c1c(Cl)ccc2cc(Cl)cnc12`, the result was inactive.

As for `CC1(C)CON(Cc2ccccc2Cl)C1=O`, the compound was called inactive.

Turning to `CCCC(=NOCC)C1=C(O)CC(CC(C)SCC)CC1=O` (stereo not given), the outcome was inactive.

For `CCOP(=S)(OCC)Oc1nc(Cl)n(C(C)C)n1`, the call was inactive.

With `CCOc1nc(F)cc2nc(S(=O)(=O)Nc3c(Cl)cccc3Cl)nn12`, the outcome was inactive.

On to `COC(=O)c1c(C(F)F)nc(C(F)(F)F)c(C2=NCCS2)c1CC(C)C`, for which the result was inactive.

Turning to `CC(C)=CC1C(C(=O)OCc2coc(Cc3ccccc3)c2)C1(C)C` (stereo not given), the result was inactive.

Take `COc1cc(Cl)c(OC)cc1Cl`: the outcome was inactive.

Take `C=C(C)CN(CC)c1c([N+](=O)[O-])cc(C(F)(F)F)cc1[N+](=O)[O-]`: the result was inactive.

As to `Nc1c(Cl)c(Cl)nc(C(=O)O)c1Cl`, the outcome was inactive.

For `CC(C)(C)C(=O)C(Oc1ccc(Cl)cc1)n1cncn1` (stereo not given), the result was inactive.

Turning to `CNC(=O)Oc1cccc2ccccc12`, the result was inactive.

For the compound `CCOP(=O)(OCC)Oc1nc(Cl)c(Cl)cc1Cl`, the compound was classed as inactive.

As to `Clc1cccc(C(Cl)(Cl)Cl)n1`, the call was inactive.

Turning to `COc1ccc(-c2ccccc2)cc1NNC(=O)OC(C)C`, the result was inactive.

Turning to `COP(=S)(OC)SCn1nnc2ccccc2c1=O`, the call was inactive.

For `Cn1c(-c2ccccc2)cc(-c2ccccc2)[n+]1C`, the call was inactive.

On to `CCCCC(C#N)(Cn1cncn1)c1ccc(Cl)cc1` (stereo not given), for which the outcome was inactive.

For `CCOC(=O)C(C)OC(=O)c1cc(Oc2ccc(C(F)(F)F)cc2Cl)ccc1[N+](=O)[O-]` (stereo not given), the outcome was inactive.

Consider `COCC(C)N(C(=O)CCl)c1c(C)csc1C` (stereo not given), for which the result was inactive.
